BAZ2B inh: qHTS Assay for Inhibitors of BAZ2B. AlphaScreen BAZ2B-H3K14Ac peptide displacement. 4.4% of 360,000 active. Potency, µM (top dose mostly 114 µM), for the others: at the highest dose activity change, negative = inhibition, actives largely listed as inhibitors; note: % is set by controls: 0 for no effect and ±100 for the full control effect; nearly all actives have a fitted effect of over 60% in size
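Protein-peptide AlphaScreen: BAZ2B 50 nM, b-H3K14Ac 50 nM, 1x PBS pH 7.4 + 0.01% Tween-20. Preincubation 30 min RT; cpd 30 min RT (top 110 uM); beads 20 min RT, light-protected.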
JMJD2A Tudor inh: qHTS Assay for Inhibitors of JMJD2A-Tudor Domain; AlphaScreen JMJD2A-Tudor / H3K4me3 peptide binding; Potency, µM (titrated, usually from 114 µM), for the others: top-dose activity change, negative = inhibition, actives largely listed as inhibitors; Lysine-specific demethylase 4A (Homo sapiens), O75164; 4.4% of 390,000 active; note: % is set by controls: 0 for no effect and ±100 for the full control effect; nearly all actives have a fitted effect of over 50% in size
HP1b binding inh: HTS for Inhibitors of HP1-beta Chromodomain Interactions with Methylated Histone Tails; Chromobox protein homolog 1 (Homo sapiens), P83916; AlphaScreen HP1-beta / biotin-H3K9me3 peptide binding; Potency, µM (highest dose often 114 µM), without a hit: top-dose activity change, negative = inhibition, hits mostly inhibitors; 0.56% of 390,000 active; AID 540317, 2011; note: nearly all actives have a fitted effect of over 70% in size
Target sequence (P83916 whole entry, looked up): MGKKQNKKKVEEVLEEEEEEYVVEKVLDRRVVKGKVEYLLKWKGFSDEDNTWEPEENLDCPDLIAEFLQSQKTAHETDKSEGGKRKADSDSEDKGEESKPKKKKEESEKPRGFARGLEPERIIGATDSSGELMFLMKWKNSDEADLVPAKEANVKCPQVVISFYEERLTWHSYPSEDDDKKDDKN
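AlphaScreen: HP1-beta (50 nM) preformed 30 min with biotin-H3(1-18)K9me3 peptide (50 nM) in PBS pH 7.4, 0.01% Tween-20. Compound added for 30 min at RT, then streptavidin donor/nickel chelate acceptor beads (10 ug/mL) for 30 min.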
VDR inhibitor: Inhibitors of the vitamin D receptor (VDR): qHTS | Vitamin D3 receptor (Homo sapiens), P11473 | VDR-SRC2-3 peptide fluorescence polarization, 2 h | Potency, µM, without a hit: max response, negative = inhibition, most hits filed as inhibitors | 0.93% of 400,000 active | AID 504847, 2011; note: % is set by controls: 0 for no effect and ±100 for the full control effect
Target sequence (P11473 whole entry, looked up): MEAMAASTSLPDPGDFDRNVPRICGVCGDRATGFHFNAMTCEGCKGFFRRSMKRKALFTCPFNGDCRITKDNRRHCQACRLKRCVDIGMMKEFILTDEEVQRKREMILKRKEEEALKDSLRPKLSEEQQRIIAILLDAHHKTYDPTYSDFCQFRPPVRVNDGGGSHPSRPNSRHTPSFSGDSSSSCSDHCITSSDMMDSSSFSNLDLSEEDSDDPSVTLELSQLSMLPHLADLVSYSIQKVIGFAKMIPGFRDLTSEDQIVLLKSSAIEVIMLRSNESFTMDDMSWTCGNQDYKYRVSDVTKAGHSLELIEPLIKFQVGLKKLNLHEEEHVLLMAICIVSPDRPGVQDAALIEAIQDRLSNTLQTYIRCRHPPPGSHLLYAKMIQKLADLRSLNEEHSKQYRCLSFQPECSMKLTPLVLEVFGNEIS
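Fluorescence polarization assay of small-molecule disruption of VDR binding to coregulator peptide SRC2-3. Compounds and controls pin-transferred, then read after 2 h incubation at ambient room temperature.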
PLK1 PBD block: qHTS for Inhibitors of PLK1-PDB (polo-like kinase 1 - polo-box domain): Primary Screen. Serine/threonine-protein kinase PLK1 (Homo sapiens), P53350. Plk1 PBD binding of FITC phosphopeptide, fluorescence polarization. Potency, µM, for the others: max response, negative = inhibition, usual class: inhibitors. 2.8% of 360,000 active; note: series mostly up to about 57 µM; % is set by controls: 0 for no effect and ±100 for the full control effect; nearly all actives have a fitted effect of over 65% in size
G9a inh: qHTS Assay for Inhibitors of Histone Lysine Methyltransferase G9a; G9a H3K9 monomethylation, AlphaScreen, 2 h; AID 504332, 2011; Histone-lysine N-methyltransferase EHMT2 (Homo sapiens), Q96KQ7; Potency, µM (top dose mostly 102 µM), for inactives: at the highest dose activity, negative = inhibition, most hits filed as inhibitors; 8.8% of 350,000 active; note: % is set by controls: 0 for no effect and ±100 for the full control effect; nearly all actives have a fitted effect of over 75% in size
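G9a (20 nM) preincubated 15 min RT with compounds, then 500 nM biotinylated H3K9 peptide and 20 uM SAM added; 2 h RT reaction. Monomethyl-H3K9 product detected by AlphaScreen with anti-H3K9me1 antibody, streptavidin donor and anti-rabbit IgG acceptor beads.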
The depositor's hits bear a star; ? = inconclusive; . = not tested or not shown; [ ] = remark or other dose. An excerpt weighted towards active compounds, which were near 11% of everything screened. Calls come from the whole dose curve; as a rule, active = well fitted curve in the direction sought with a large enough effect; inconclusive = small, poorly fitted or top-dose-only effect, or another doubt; inactive = no such curve, though single readings can be large; an effect the other way counts as inactive or inconclusive. Potency is the fitted concentration of half-maximal effect.

SMILES | BAZ2B inh | JMJD2A Tudor inh | HP1b binding inh | VDR inhibitor | PLK1 PBD block | G9a inh
O=C(NCc1cccs1)c1ccccc1F | 3% | 10% | 43% | -15% | -1% | -10%[59 µM]
C/C(=N\Nc1ncc(Cl)cc1Cl)c1ccccn1 | 22µM* | ? | 12% | ? | -6% | 45µM*
O=C(O)c1cccc(N/N=C/c2cc(Br)cc(Br)c2O)c1 | ? | ? | -17% | -26% | 24µM* | ?
Cc1ccc(S(=O)(=O)N(C)CC(=O)N(C)CCOc2ccccc2)cc1 | . | . | . | . | -2% | .
Cc1ccc(S(=O)(=O)N2[C@@H](c3ccc(Br)cc3)C(C(=O)O)=CC[C@H]2c2ccc(C(C)C)cc2)cc1 | . | ? | 11% | ? | 30µM* | .
CCOC(=O)c1c(C)n(C)c2ccc(O)c(CN3CCC(C)CC3)c12 | 7% | -19% | 5% | 89µM* | -3% | ?
O=C(Cn1c(=O)[nH]c2sc3c(c2c1=O)CCCC3)NCC1CCCO1 (configuration not stated) | -23% | 16% | 36% | -18% | -3% | ?
O=C(Nc1cc(N2CCOCC2)ncn1)NC1(C(F)(F)F)Oc2ccccc2O1 | -1% | 89µM* | 19% | -14% | -16% | 2.2µM*
Cc1ccc(CNC(=O)C2CCCN(S(=O)(=O)c3ccc(F)cc3)C2)cc1 (configuration not stated) | 1% | -8% | 11% | 3% | -14% | .
O=[N+]([O-])c1cc(S(=O)(=O)N2CCCC2)ccc1NN=C1CCCCC1 | -18% | -24% | 2% | -16% | -5% | 4%[59 µM]
COc1ccccc1N1CCN(c2ncc3c(n2)CCN(Cc2ccccc2C)C3)CC1 | -12% | -8% | 13% | 3% | . | -2%[59 µM]
CC(=O)c1ccc2c(c1)C1C=CCC1C(c1ccc(S(=O)(=O)N3CCOCC3)cc1)N2 (configuration not stated) | ? | -32% | 6% | -25% | -10% | ?
COc1cc(NC(=O)Nc2cccc(Cl)c2)c(OC)cc1NC(=O)CN1CCCCC1 | 40µM* | 45µM* | ? | 6% | 3% | 13µM*
CC1=C(C)CS(=O)N(c2ccc(S(N)(=O)=O)cc2)C1 (configuration not stated) | 1% | 2% | 61% | 7.9µM* | 1.5µM* | ?
Cc1csc(NC(=O)Cn2nc(C)c([N+](=O)[O-])c2C)n1 | -5% | -13% | 13% | 24% | -10% | -3%
Cc1ccc(C(=O)OCC(=O)N2CCOCC2)cc1 | 4% | -10% | -8% | 11% | 2% | 18%
CCN(CC)S(=O)(=O)c1ccc(N2CCOCC2)c(NC(=O)C(=O)c2c(-c3ccccc3)cc3ccccn23)c1 | -34% | -32% | -26% | -20% | -20% | 35µM*
Cc1cccc(C)c1-n1nnnc1C(c1ccnc2ccccc12)N1CCN(C(=O)OC(C)(C)C)CC1 (configuration not stated) | . | . | . | . | -3% | .
O=C(c1ccc([N+](=O)[O-])cc1)N1CCSC1c1ccc(Cl)cc1 (configuration not stated) | -38% | -32% | 16% | -14% | 1% | ?
Cc1cc(C)nc(SCC(=O)NCc2ccco2)n1 | 0% | -24% | -8% | 4% | -10% | 45µM*
C=CCc1c(OC)ccc2c1c(S(=O)(=O)c1ccc(C)cc1)cn2COC | -30% | ? | 23% | 1% | -13% | -6%
CCCCCCOc1ccc(C(=O)NCCCn2ccnc2)cc1 | -39% | -34% | 1% | -26% | -7% | -39%
CCOc1cc(C(=S)N2CCOCC2)ccc1OC(=O)c1cc(OC)c(OC)c(OC)c1 | -18% | -15% | 30% | -17% | -6% | 4%
CCc1nn(CC(=O)N2CCN(c3ccc(F)cc3)CC2)c(=O)c2cc3occc3n12 | -14% | -17% | 39% | -6% | -7% | 5%
Cc1ccc(-c2noc(CNC(=O)c3ccc(C)c(Cl)c3)n2)cc1 | 6% | 2% | 62% | 15% | . | 5%[59 µM]
SMILES | BAZ2B inh | JMJD2A Tudor inh | HP1b binding inh | VDR inhibitor | PLK1 PBD block | G9a inh
COc1cnc(-c2ccccn2)nc1Oc1ccc(F)cc1F | 40µM* | -32% | 44% | 7% | 0% | 5%
COc1cccc(S(=O)(=O)NCc2ccc(C(=O)N3CCN(c4ccccc4)CC3)cc2)c1 | -24% | -24% | 15% | -5% | -1% | 63µM*
COc1ccc(CNC(=O)c2ccc3c(c2)N(Cc2ccccc2)C(=O)c2ccccc2S3(=O)=O)cc1 | -13% | 5% | 50% | 2% | . | -1%[59 µM]
CCN(CC)CCNC(=O)c1[nH]c2ccc(OCc3ccccc3)cc2c1C | ? | ? | ? | -5% | -1% | 50µM*
COc1ccc(CNC(=O)CN(c2cc(C(F)(F)F)ccc2Cl)S(C)(=O)=O)cc1 | 6% | -12% | 6% | -1% | . | -10%[59 µM]
COc1ccccc1N(C)S(=O)(=O)c1ccc(C(=O)O)cc1 | . | 1% | 37% | 9% | 7% | -4%
COc1cc(-n2nc(C)c3c2OC(N)=C(C#N)C3c2ccccc2)c(Cl)c(Br)c1O (configuration not stated) | 45µM* | -33%[11.4 µM] | 45µM* | -11% | -25% | ?
COc1ccc(-c2cc(-c3c(O)c(OC)c4occc4c3OC)[nH]n2)cc1OC | ? | 56µM* | ? | -3% | -4% | -6%[0.0925 µM]
COc1ccc(CC2(CO)CCN(Cc3cccnc3)CC2)cc1 | -16% | 11%[57.1 µM] | 46% | -28% | -3% | 35µM*
Cc1ccc(S(=O)(=O)N2CCc3ccccc3C2)cc1C | 46% | 55% | 91% | -2% | 4% | 33%
Cn1c(=O)c2cn(Cc3ccc(Cl)cc3)cc2n(C)c1=O | -35% | -13% | 16% | 30% | -2% | 16µM*
NC(=S)N=Nc1ccc(O)cc1 | . | -26% | ? | ? | 27µM* | .
CCCS(=O)(=O)N1CC(=O)N(c2cccc(Cl)c2C)C(C)(C(=O)NC2CCCC2)C1 (configuration not stated) | 4% | -16% | -2% | 4% | . | 10%[59 µM]
CC(C)CC(=O)N1CCC(N(CCc2ccccc2)Cc2ccccc2)CC1 | 50µM* | 28µM* | ? | -18% | -5% | 22µM*
O=C1CC(=O)CC(c2ccccc2)C1 | 11% | -10% | 42% | ? | -3% | 1%
O=C(c1ccc([N+](=O)[O-])cc1)N(c1ccccn1)c1ccccn1 | -4% | -19% | 20% | -19% | -7% | -8%[12.7 µM]
O=C(NC1CCCC1)c1ccc(CSc2nc3ccncc3n2Cc2cccc(F)c2)cc1 | -1% | -6% | 40% | 13% | . | ?
CCc1cc2c(=O)[nH]c(-c3ccccn3)nc2s1 | 28µM* | 25µM* | 36% | -22% | -25% | 26%[59 µM]
CN(C)Cc1nc2ccccc2c(=O)n1Cc1nc(-c2cc3ccccc3o2)cs1 | ? | 50µM* | -14% | ? | 19µM* | ?

High-throughput results deposited in PubChem by National Center for Advancing Translational Sciences (NCATS).
